GSH bead fluor = compound fluorescence on glutathione beads, profiling panel, artefact control, biophysical, 488/530 nm, flow cytometry | GSH beads flow cytometry, compound fluorescence 488/530 nm; active compounds read high | fluorescence (KMESF) at 10 µM | 190,000 tested, 0.25% active; in the data active = fluorescence above about 89;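 also: glutathione beads carrying GST-tagged Bcl family fusion proteins plus one bare bead set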
RGS16-Gao HTS = modulators of RGS16 binding to Galphao, primary screen, biochemical, human proteins, multiplexed bead flow cytometry. bead-based flow cytometry RGS16-Galphao binding, fluorescence; actives lie on both sides. binding response (% of control), % at 10 µM. 220,000 tested, 0.38% active. Regulator of G-protein signaling 16 (Homo sapiens) + Guanine nucleotide-binding protein …. AID 1441, 2008;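 also: Galphao activated by GDP with aluminum fluoride before binding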
Avidin fluor = green autofluorescence of compounds with avidin beads – biophysical, 488/530 nm, flow cytometry, artefact control, profiling panel; compound fluorescence 488/530 nm; active compounds read high; fluorescence (KMESF) at 10 µM; 220,000 tested, 0.38% active; in the data active = fluorescence above about 47
RGS7-Gao = RGS7-Galphao binding modulators, primary screen, biochemical, multiplexed bead flow cytometry; Guanine nucleotide-binding protein G(o) subunit alpha (Homo sapiens), P09471; actives lie on both sides; binding response (% of control), % at 10 µM; 220,000 tested, 0.35% active; in the data active = binding response below about 49% or above about 150%; inconclusive = no clear call, values can overlap the other calls; inactive = in between;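 also: fluorescent Galphao held in activated GDP-AlF4 state binding bead-coupled RGS7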
Target sequence (P09471 whole entry, looked up): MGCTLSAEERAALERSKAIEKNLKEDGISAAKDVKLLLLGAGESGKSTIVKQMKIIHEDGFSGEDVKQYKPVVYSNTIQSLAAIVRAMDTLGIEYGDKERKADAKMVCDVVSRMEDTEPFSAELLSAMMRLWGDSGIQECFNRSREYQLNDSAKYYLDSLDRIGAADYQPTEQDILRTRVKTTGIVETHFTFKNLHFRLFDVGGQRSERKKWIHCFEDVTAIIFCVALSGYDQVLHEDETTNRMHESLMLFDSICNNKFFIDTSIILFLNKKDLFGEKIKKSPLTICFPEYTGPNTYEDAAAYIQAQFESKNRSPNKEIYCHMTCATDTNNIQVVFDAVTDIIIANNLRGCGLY
RGS8-Gao reg = RGS8-Galphao binding modulators, primary screen, biochemical, multiplexed bead flow cytometry; Guanine nucleotide-binding protein G(o) subunit alpha (Homo sapiens), P09471; actives lie on both sides; response (percent of control binding), % at 10 µM; 220,000 tested, 0.34% active; AID 1423, 2008; in the data active = response below about 60% or above about 140%; inactive = in between;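 also: Galphao activated as the GDP aluminium fluoride complex binding bead-coupled RGS8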
RGS4-Gao reg = modulators of RGS4 binding to Galphao, primary screen, biochemical, multiplexed bead flow cytometry; Guanine nucleotide-binding protein G(o) subunit alpha (Homo sapiens), P09471; AID 1415, 2008; binding response (% of control), % at 10 µM; 220,000 tested, 0.33% active; actives lie on both sides; in the data active = binding response below about 49% or above about 150%; inactive = in between;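 also: fluorescent Galphao activated with aluminum fluoride binding bead-coupled RGS4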
RGS4-Gao HTS = modulators of RGS–Galpha-o binding, primary screen, biochemical, multiplexed beads, flow cytometry, RGS4/7/8/16/19 | shares compounds with RGS16-Gao HTS | multiplexed bead flow cytometry | RGS4–Galpha-o binding response, % at 10 µM | 1,600 tested, 99% active | AID 1504, 2009;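 also: fluorescently labeled Galpha-o bound to GDP with aluminium fluoride binding biotinylated RGS beads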
Biotin-avidin = disruption of biotin probe capture by avidin, counter-screen for RGS protein interaction modulators, biochemical, flow cytometry, bead-based | shares compounds with RGS16-Gao HTS | streptavidin beads, fluorescein-biotin binding | inhibition, % at 10 µM | 1,700 tested, under 10 active | AID 1783, 2009;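 active = inhibition above 50%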;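 also: median green fluorescence of gated singlet beads compared with DMSO control wells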
RGS8-Gao confirm = RGS8-Galphao binding modulators, confirmation, biochemical, multiplexed bead flow cytometry, single concentration; shares compounds with RGS16-Gao HTS; AID 1836, 2009; 1,700 tested, 3% active; bead-based flow cytometry RGS8-Galphao binding, fluorescence; actives lie on both sides; binding response (% of control), % at 10 µM; in the data active = binding response below about 72% or above about 130%; inactive = in between;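 also: Galphao activated as GDP AlF4 complex before binding bead RGS8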
RGS7-Gao single = RGS7-Galphao binding modulators, confirmation, biochemical, multiplexed bead flow cytometry, single concentration | shares compounds with RGS16-Gao HTS | bead-based flow cytometry RGS7-Galphao binding; actives lie on both sides | response (percent of control binding), % at 10 µM | 1,700 tested, 7.8% active | AID 1837, 2009; in the data active = response below about 75% or above about 130%; inactive = in between;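 also: fluorescent Galphao activated with GDP and aluminum fluoride binding bead-coupled RGS7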
RGS16-Gao conf = modulators of RGS16-Galphao protein binding, confirmation, biochemical, single concentration, multiplexed bead flow cytometry. 1,700 tested, 4% active. shares compounds with RGS16-Gao HTS. response (% of control binding), % at 10 µM. bead-based flow cytometry; actives lie on both sides; in the data active = response below about 74% or above about 130%; inactive = in between;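 also: Galphao activated as the GDP aluminium fluoride complex binding bead-coupled RGS16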
RGS4-Gao confirm = modulators of RGS4-Galphao protein binding, confirmation, biochemical, single concentration, multiplexed bead flow cytometry; shares compounds with RGS16-Gao HTS; actives lie on both sides; binding response (% of control), % at 10 µM; 1,700 tested, 4% active; AID 1840, 2009; in the data active = binding response below about 74% or above about 130%; inactive = in between
RGS19-Gao single = regulators of RGS19-Galphao binding, confirmation, biochemical, single point, multiplexed bead flow cytometry | shares compounds with RGS16-Gao HTS | 1,700 tested, 5% active | bead-based flow cytometry RGS19-Galphao binding; actives lie on both sides | response (percent of control binding), % at 10 µM | AID 1841, 2009; in the data active = response below about 50% or above about 160%; inactive = in between
Target sequence (P09471 whole entry, looked up): as above
Target sequence (P49795 whole entry, looked up): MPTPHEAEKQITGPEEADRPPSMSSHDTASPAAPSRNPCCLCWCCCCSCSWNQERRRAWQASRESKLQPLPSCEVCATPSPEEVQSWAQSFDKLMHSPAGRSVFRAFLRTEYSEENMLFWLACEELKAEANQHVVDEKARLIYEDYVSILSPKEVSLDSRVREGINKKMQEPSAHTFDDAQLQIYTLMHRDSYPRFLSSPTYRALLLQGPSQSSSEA
Hits are given with their value; 0 = inactive; ? = inconclusive; - = not tested or not shown; [ ] = dose if it differs, or a comment. Shown are actives, neighbours in structure and some others; about 1.2% of the full set was active somewhere. Unless noted, no rule for the calls is given here.

SMILES | GSH bead fluor | RGS16-Gao HTS | Avidin fluor | RGS7-Gao | RGS8-Gao reg | RGS4-Gao reg | Biotin-avidin | RGS8-Gao confirm | RGS7-Gao single | RGS16-Gao conf | RGS4-Gao confirm | RGS19-Gao single | others
O=[N+]([O-])c1ccc(Sc2ccccc2)nc1 | 0 | 0 | 0 | 0 | 0 | 0 | - | - | - | - | - | -
O=C(C1CCC(N2C(=O)C3CC=CCC3C2=O)CC1)N1CCCCC1 (stereo unspecified) | 0 | 0 | 0 | 0 | 169.5[activator] | 0 | 0 | 0 | 0 | 0 | 0 | 0 | RGS4-Gao HTS=128.6
O=C(Cc1ccccc1)NNC(=O)c1ccccc1C(=O)O | - | 0 | 0 | ? | 0 | 0 | - | - | - | - | - | -
CCOC(=O)N1CCN(C(=O)C2CCN(C(=O)c3cc(OC)cc(OC)c3)CC2)CC1 | 0 | 205[activator] | 0 | 0 | 0 | 0 | 0 | 0 | 0 | 0 | 0 | 0 | RGS4-Gao HTS=123
Cc1cc2cc3c(cc2nc1SCC(=O)Nc1nc(C)c(C)s1)OCO3 | 0 | 0 | 0 | 0 | 0 | 164[activator] | 0 | 0 | 0 | 0 | 0 | 0
CC/C(=N/O)c1cnnc(SC)n1 | 0 | 16.0 | 0 | 0 | 0 | 0 | 0 | 0 | 0 | 0 | 0 | 0 | RGS4-Gao HTS=94.5
N#CCCSCc1ccc(C(=O)O)o1 | 0 | 0 | 0 | 0 | 0 | 0 | - | - | - | - | - | -
NC(=O)CSc1nnc(-c2ccco2)n1N | 0 | - | - | - | - | - | 0 | 0 | 0 | 0 | 0 | 0
Cc1cc(N)n(-c2ccccn2)n1 | - | 0 | 0 | ? | 0 | 0 | - | - | - | - | - | -
CN(C)CCNc1oc(-c2cccc(Cl)c2)nc1C#N | 0 | 5.0 | 0 | 12 | 31 | 0.2 | 0 | 0 | 0 | 0 | 0 | 0
CC1CCCC(C)N1C(=O)CN1C(=O)C(C)(C)Oc2ccc(C(=O)NC3CCCC3)cc21 (stereo unspecified) | 0 | - | - | - | - | - | 0 | 0 | 0 | 0 | 0 | 0
O=C(Nc1ccccc1F)C1CCN(C(=O)Cc2ccccc2)CC1 | 0 | 0 | 0 | 0 | 0 | 0 | - | - | - | - | - | -
CCOc1ccc(NS(=O)(=O)c2ccc(C)c(C(=O)NCCCn3ccnc3)c2)cc1 | 0 | 0 | 0 | 0 | 0 | 0 | - | - | - | - | - | -
CCCCNC(=O)c1ccc(N2CCC3(CC2)OCCO3)c([N+](=O)[O-])c1 | 0 | 21.1 | 0 | 0 | 0 | 0 | 0 | 0 | 0 | 0 | 0 | 0 | RGS4-Gao HTS=94.2
CN(C)C(=O)C12CCC(C)(C(=O)C1Br)C2(C)C (stereo unspecified) | - | 0 | 0 | ? | 0 | 0 | - | - | - | - | - | -
CC(C)OCC(O)CS(=O)(=O)Cc1ccccc1 (stereo unspecified) | 0 | -90 | 0 | 0 | 0 | 0 | 0 | 0 | 0 | 0 | 0 | 0 | RGS4-Gao HTS=68
COCc1cnc(C)nc1N | 0 | 0 | 0 | 0 | 0 | 0 | - | - | - | - | - | -
CCc1ccc(CCC(=O)Nc2nnc(C)s2)o1 | 0 | 0 | 0 | 0 | 0 | 0 | - | - | - | - | - | -
CCC(C)(C)n1nnnc1CN1CCSCC1 | 0 | 0 | 0 | 0 | 0 | 158[activator] | 0 | 0 | 0 | 0 | 0 | 0
Cc1ccc(OCCCCn2c(CO)nc3ccccc32)cc1 | 0 | 0 | 0 | 0 | 0 | 0 | - | - | - | - | - | -
O=C(Cn1nnc(-c2ccc(Cl)cc2)n1)NCc1ccco1 | 0 | 0 | 0 | 0 | 0 | 0 | - | - | - | - | - | -
CN(C)/C=C(\C#N)C(=O)N/N=C/c1ccccc1 | 0 | 0 | 0 | 0 | 0 | 0 | - | - | - | - | - | -
O=C(Cn1cncn1)N/N=C/c1cccc2ccccc12 | 0 | 0 | 0 | 0 | 0 | 0 | - | - | - | - | - | -
Cc1ccc(-c2nn[nH]n2)o1 | 0 | 0 | 81 | 151.2[activator] | 0 | 0 | 0 | 0 | 0 | 0 | 0 | 0 | RGS4-Gao HTS=122.9
CSc1ccc(S(=O)(=O)N(CC(=O)NN=C2CCN(C)CC2)c2ccc(C)cc2)cc1 | 0 | 0 | 63 | 174[activator] | 0 | 0 | 0 | 0 | 125[activator] | 0 | 0 | 195[activator] | RGS4-Gao HTS=112
Cc1c(Br)c([N+](=O)[O-])nn1CC(=O)N1CCc2ccccc2C1 | 0 | 24.3 | 0 | 0 | 0 | 0 | 0 | 0 | 0 | 0 | 0 | 0 | RGS4-Gao HTS=97.4
CCc1cccc(CC)c1NC(=O)C1CC(=O)N(c2ccc3c(c2)OCCO3)C1 (stereo unspecified) | 0 | -578 | 0 | 0 | 0 | 0 | - | - | - | - | - | - | RGS4-Gao HTS=86
COc1cccc(CNC(=O)C2CCN(S(=O)(=O)c3ccc4c(c3)CCC(=O)N4)CC2)c1 | 0 | 0 | 0 | 0 | 141.1[activator] | 0 | 0 | 0 | 0 | 0 | 0 | 0 | RGS4-Gao HTS=109.7
Cc1nn(CCC(=O)O)c(C)c1C | 0 | 0 | 79 | 165[activator] | 0 | 0 | 0 | 0 | 0 | 0 | 0 | 0 | RGS4-Gao HTS=103
Nc1ccccc1N1CCOCC1 | 0 | 0 | 0 | 0 | 0 | 0 | - | - | - | - | - | -
